In all, about 320,000 compounds went through this assay and about 2,100 (0.66%) were called active. Not shown: some 53% with an inconclusive outcome. Calls follow the shape of the dose curve; as a rule, active = well fitted inhibition curve with a large enough effect in the signal ratio, with a control signal flat (not every such curve was filed as active); inconclusive = small, poorly fitted or top-dose-only effect, or effect the other way, or a change in a side signal; inactive = flat fitted curve, though single readings scatter; the % refers to the signal ratio. The list comes from a sample in which actives are over-represented; it also holds similar structures and randomly drawn compounds.
Potency is read from the fitted curve at half-maximal effect.

A short description of the assay: qHTS Assay for Lipid Storage Modulators in Drosophila S3 Cells.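 As to cell number change: cells counted by Cell Tracker Red CMTPX staining in the red channel.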 As to lipid storage change, negative = inhibition: % is scaled to controls: 0 for no effect and ±100 for the full control effect. Particulars: BODIPY lipid droplet fluorescence, 18-24 h, cells fed with added oleic acid; cell number change: measured here: cell count max response; series mostly up to 46.1 µM; lipid storage change, negative = inhibition: at the top concentration. The method, boiled down: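 Drosophila S3 cells got compounds at several concentrations plus oleic acid (400 uM solution). Laser-scanning cytometry with 488 nm excitation read lipid droplets at 500-530 nm and cells at 575-640 nm. Percent activity was relative to 20 uM Triacsin C.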
(In general: Quantitative high-throughput screening tests each substance at several concentrations.)
On to `O=C(COc1ccc([N+](=O)[O-])cc1)Nc1cc(C(=O)O)cc(C(=O)O)c1`, for which the “lipid storage change, negative = inhibition” value is -3.27% (inactive) and the cell number change turned out to be 11.2%. In the same order, the values of `Cc1cc(Br)ccc1NC(=O)CNC(=O)CSc1ncccn1` are -5.9% (inactive) and -9.9%. The like results for `Cc1ccccc1C1c2[nH]c3ccccc3c2C[C@H]2C(=O)N(C3CC3)CC(=O)N12` (stereo partly specified) were, in that order, 1.27% (inactive) and -3.81%. For `Cc1ccc(S(=O)(=O)N(CC(=O)N2CCCCC2)c2cccc(C)c2)cc1`, the “lipid storage change, negative = inhibition” value is -5.81% (inactive) and the cell number change is -21.5%.

Consider `CC(C)(C)C(=O)NCCN1C(=O)S/C(=C\c2ccc([N+](=O)[O-])cc2)C1=O`, for which the Potency is 11.6 µM (active) and the cell number change is -4.32%. Consider `COc1cnc(-c2ccccn2)nc1Oc1c(C)cccc1C`, for which the call was inactive. With `Cc1nc2c(C(=O)N3CCOCC3)cnn2c(C)c1Cc1ccc(Cl)cc1`, the “lipid storage change, negative = inhibition” value was -11.2% (inactive) and the cell number change is -21.6%. In the same order, the values of `O=C(NCCN1C(=O)S/C(=C\c2cccnc2)C1=O)c1ccc([N+](=O)[O-])s1` are -4.61% (inactive) and 0.268%. The like results for `CCN(CC(=O)Nc1ccc(OC)cc1)C(=O)CCS(=O)(=O)c1ccc(C)cc1` were, in that order, -1.53% (inactive) and 4.09%.

Turning to `O=C(COC(=O)c1cccc(S(=O)(=O)N2CCCC2)c1)Nc1ccccc1`, the “lipid storage change, negative = inhibition” value was -2.77% (inactive). For `Cc1ccn2cc(-c3cccc(S(=O)(=O)N4CC(C)OC(C)C4)c3)nc2c1` (stereo unspecified), the “lipid storage change, negative = inhibition” value is -2.61% (inactive) and the cell number change worked out at 5.5%. The like results for `CCc1ccc(NC(=O)C(=S)NC2CCCCC2)cc1` were, in that order, 0.149% (inactive) and 1.88%. For `O=C(C(c1ccccc1)c1ccccc1)N1CC[C@@]2(O)CCCC[C@H]2C1`, the “lipid storage change, negative = inhibition” value is -7.45% (inactive) and the cell number change was -2.81%. On to `O=C(Nc1ccc(F)cc1)c1ccc2[nH]c(=O)c(=O)[nH]c2c1`, for which the “lipid storage change, negative = inhibition” value was -21.9% (inactive) and the cell number change is 25.6%. In the same order, the values of `COc1ccc(S(=O)(=O)N2CCN(CC(=O)NCCc3cccs3)CC2)cc1` are 1.97% (inactive) and -24.5%.

Take `CCC(C)NC(=O)C(Cc1ccccc1)NS(=O)(=O)c1ccc2c(c1)CCC(=O)N2` (stereo unspecified): the Potency is 20.6 µM (active) and the cell number change is 1.42%.

In the case of `Cn1cnnc1Sc1ccc(C(F)(F)F)cc1[N+](=O)[O-]`, the “lipid storage change, negative = inhibition” value is 5.81% (inactive) and the cell number change was 20.3%. Turning to `CN(C)CCCN(C(=O)c1ccc(S(=O)(=O)N2CCOCC2)cc1)c1nc2ccc(F)cc2s1`, the “lipid storage change, negative = inhibition” value is -8.58% (inactive) and the cell number change turned out to be 15.4%. The like results for `Cc1oc2c(cc(NS(=O)(=O)c3ccc4c5c(cccc35)C(=O)N4)c3ccccc32)c1C(=O)OC(C)C` were, in that order, -3.12% (inactive) and 10.8%.

As to `CC1(C)Cc2c(cnn2-c2ccc(F)cc2)C(NC(=O)C2=NNC(=O)CC2)C1` (stereo unspecified), the outcome was inactive. `CC(=O)Nc1ccc(S(=O)(=O)NNC(=O)CCC(=O)Nc2cc(C)ccc2C)cc1`: the Potency was 2.31 µM (active) and the cell number change was 1.21%.

As for `O=C(O)CN1C(=O)C(=O)N(Cc2ccccc2F)C1=O`, the result was inactive and the cell number change is 9.39%. With `O=C(COc1ccc(Cl)cc1Cl)N/N=C/C1CC=CCC1` (stereo unspecified), the Potency is 1.84 µM (active) and the cell number change is -11.9%. In the case of `Cn1cnnc1SCCNS(=O)(=O)c1cccc([N+](=O)[O-])c1`, the “lipid storage change, negative = inhibition” value is 20.2% (inactive) and the cell number change is 3.23%. In the case of `COc1ccc(C(=O)N2CCN(Cc3cc(OC)ccc3OC)CC2)cc1`, the “lipid storage change, negative = inhibition” value was -14.3% (inactive) and the cell number change came out at -3.67%. For `CS(=O)(=O)c1cccc(C(=O)Nc2cccc(-c3nc4ccccc4[nH]3)c2)c1`, the Potency was 7.31 µM (active) and the cell number change was found to be -15%.

Take `COc1ccccc1Nc1ccc([N+](=O)[O-])cn1`: the “lipid storage change, negative = inhibition” value is 3.34% (inactive) and the cell number change worked out at 25.6%.

The values are drawn from PubChem BioAssay AID2685 (National Center for Advancing Translational Sciences (NCATS), 2010).
